Measurements from PubChem BioAssay (EPA / NIEHS).
Active and inactive are the calls of the source. The calls were made as follows: active = hit-call score of the fitted dose curve at least 0.9, where 1 is the maximum; inactive = score below 0.9.

Assay: CCTE_Shafer_MEA_acute_cross_correlation_HWHM: CCTE's Neural Acute Assay for Cross Correlation at Half Width at Half Maximum, Shafer Lab (AID 2284026)
Method: CCTE_Shafer_MEA_acute assay is conducted using Axion Biosystems 48 well microelectrode array (MEA) plates and Maestro recording system. Each well of the MEA plate contains a grid of 16 microelectrodes embedded in the culture surface. Electrically active cells, such as neurons, can be cultured over the electrodes, and electrical activity in these cells can be recorded extracellularly. The spontaneous firing of neurons is captured from each electrode on a microsecond timescale providing both temporally and spatially precise data. […] The CCTE_Shafer_MEA_acute assay uses primary cultures of rat cortical neurons. As these cultures mature over time, neural networks develop functional activity and form cohesive networks in which electrical activity can be highly coordinated. Baseline 40-minute recordings are made on days post-plating 13 or 15, followed by a secondary 40-minute recording after chemical exposure.CCTE_Shafer_MEA_acute_cross_correlation_HWHM is a component of the CCTE_Shafer_MEA_acute assay. It measures the distance along the x-axis (phase lag) from the left half maximum height to the center of the cross-correlogram of action potential firing during a recording in a microelectrode array (MEA) using Axion Biosystems Maestro 768 channel amplifier with the AxIS adaptive spike detector. Smaller values indicate a narrower correlogram (greater synchrony). The recordings before and after chemical treatment are used to calculate a percent change in the half width at half maximum of the cross-correlogram in each well.Data from the assay component CCTE_Shafer_MEA_acute_cross_correlation_HWHM was analyzed into 1 assay endpoint. This assay endpoint, CCTE_Shafer_MEA_acute_cross_correlation_HWHM, was analyzed in the negative analysis fitting direction relative to DMSO as the negative control and baseline of activity. Using a type of functional reporter, gain or loss-of-signal activity can be used to understand electrical activity.
Spontaneous activity in the cortical cultures was recorded using an Axion Biosystems Maestro 768 channel amplifier and Axion Integrated Studios (AxIS) v1.8 (or later) software. The amplifier recorded from all channels simultaneously (gain = 1200 x; sampling rate = 12.5 kHz/channel): raw signals were filtered with a Butterworth band-pass filter (300-5000 Hz), which filters out slower local field potentials leaving only fast potentials, i.e., "spikes", arising from extracellular currents associated with action potentials (Pine 2006; Wheeler and Nam 2011). On-line spike detection of filtered signals was conducted with the AxIS adaptive spike detector, using a threshold of 8x the root mean squared (rms) noise on each channel. Any electrodes with rms noise levels greater than 5 uV were grounded (e.g., no data were recorded). Once grounded, an electrode was grounded for the duration of the experiment. All recordings were conducted at 37 C. Wells were deemed usable if on the day of the exposure >/= 10 electrodes were active (defined as >/= 5 spikes/min). On DIV 13 or 15, a minimum of three wells from one cortical culture preparation were treated with each compound (0.03-40 uM). Prior to recording baseline activity, each mwMEA plate was placed in the Maestro at 37 C and allowed to sit for 20 min while firing rates stabilized. Baseline activity (40 min) was recorded before the addition of each compound. An additional 40 min of spontaneous activity was recorded in the presence of each compound. Changes in network parameters relative to baseline were assessed following compound treatment.
In the case of CC1(C)C(C=C(Cl)Cl)C1C(=O)OCc1cccc(Oc2ccccc2)c1 (centres undefined), the outcome is reported as “inactive”.
For CCNc1nc(N)nc(Cl)n1, the outcome was “inactive”.
For CCCCC(CC)CN1C(=O)C2C3C=CC(C3)C2C1=O (centres undefined), the outcome was “inactive”.
For C#CCOC(=O)[C@@H](C)Oc1ccc(Oc2ncc(Cl)cc2F)cc1, the outcome was “inactive”.
In the case of CC(C)(c1ccc(O)cc1)c1ccc(O)cc1, the AC50 is reported as 28.6 µM (active).
For O=C(Nc1ccc([N+](=O)[O-])cc1Cl)c1cc(Cl)ccc1O, the AC50 was 1.08 µM (active).
With CSC(=O)c1cccc2nnsc12 the outcome was “inactive”.
In the case of Oc1ccc(C(c2ccc(O)cc2)C(Cl)(Cl)Cl)cc1, the AC50 is reported as 6.85 µM (active).
In the case of C=CCOC(Cn1ccnc1)c1ccc(Cl)cc1Cl (centres undefined), the AC50 is reported as 5.57 µM (active).
For Cc1nn(C)c(Oc2ccccc2)c1C=NOCc1ccc(C(=O)OC(C)(C)C)cc1, the AC50 was 4.36 µM (active).
With O=C(O)c1ccccc1 the outcome was “inactive”.
For CC(C)(C)[C@@H](O)[C@@H](Cc1ccc(Cl)cc1)n1cncn1, the outcome was “inactive”.
With O=C(c1ccccc1)C1CCCCC1 the AC50 was 8.12 µM (active).
With CCCN(CCC)c1c([N+](=O)[O-])cc(C(F)(F)F)c(N)c1[N+](=O)[O-] the outcome was “inactive”.
In the case of CC(C)CCCCCCc1ccc(O)cc1, the AC50 is reported as 20 µM (active).
With N#CSCSc1nc2ccccc2s1 the AC50 was 23.9 µM (active).
For OB(O)O, the outcome was “inactive”.
For O=C(c1ccc(O)cc1O)c1ccc(O)cc1O, the outcome was “inactive”.
With COC(=O)c1ccccc1C(=O)O the outcome was “inactive”.
